Screening data deposited in PubChem by National Center for Advancing Translational Sciences (NCATS).
Sampled rows, rich in hits. Any-hit rate of the full collection: about 22%.
Shiga toxin inh: blocks Shiga toxin action in Vero cells; Vero cells, Shiga toxin protein synthesis inhibition reporter; inhibition, % at 38.7 µM; 9.2% of 290,000 active; AID 2315; in the data active means inhibition mostly above about 28%, no sharp cut-off; inactive means mostly below about 43%; further: 0% is about no effect
LmPK inhibitor: blocks Leishmania mexicana pyruvate kinase activity | Q27686 | purified LmPK, Kinase-Glo ATP luminescence, 1 h | Potency, µM (doses to about 57.5 µM), without a hit: at the highest dose activity change, negative = inhibition, most hits filed as inhibitors | 0.37% of 290,000 active | AID 1721; further: potency means the concentration at half of the fitted maximal effect; on the % scale 0 is the no-effect control and ±100 the full control effect
Target sequence (Q27686 whole entry, looked up): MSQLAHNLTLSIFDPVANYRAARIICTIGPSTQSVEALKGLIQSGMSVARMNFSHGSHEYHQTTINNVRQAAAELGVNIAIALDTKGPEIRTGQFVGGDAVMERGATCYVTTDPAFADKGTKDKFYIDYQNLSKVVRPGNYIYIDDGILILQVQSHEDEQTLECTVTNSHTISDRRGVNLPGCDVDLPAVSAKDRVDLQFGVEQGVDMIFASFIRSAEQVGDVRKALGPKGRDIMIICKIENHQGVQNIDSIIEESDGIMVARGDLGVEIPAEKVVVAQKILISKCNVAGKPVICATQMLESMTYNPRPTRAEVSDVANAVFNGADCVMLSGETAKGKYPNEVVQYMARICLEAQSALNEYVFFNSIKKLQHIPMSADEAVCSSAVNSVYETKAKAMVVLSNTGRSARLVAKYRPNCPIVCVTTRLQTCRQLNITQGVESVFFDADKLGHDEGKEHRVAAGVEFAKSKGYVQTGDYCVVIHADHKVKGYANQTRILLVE
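ATP generated from ADP (0.1 mM) and PEP (0.5 mM) by 0.1 nM LmPK over 1 h at room temperature (pH 7.2 imidazole buffer) was detected by coupled luciferase luminescence. Values were normalized to uninhibited and no-enzyme wells.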
Cycloheximide cs: counter-screen hit for Shiga toxin inhibitors, cycloheximide. cell reporter, cycloheximide protein synthesis inhibition counterscreen. max response, %. 12% of 300,000 active; in the data active means max response mostly above about 13%, no sharp cut-off; inactive means mostly below about 14%; further: read at 38.3 µM for the half of the compounds with a filed dose; 0% is about no effect
Pf growth 48h: inhibits P. falciparum growth in the first generation, 48 h; P. falciparum luciferase growth in erythrocytes, 48 h; Potency, µM (top dose mostly 28.7 µM), for the others: top-dose activity change, negative = inhibition, actives largely listed as inhibitors; 5.9% of 310,000 active; further: potency means the concentration at half of the fitted maximal effect; on the % scale 0 is the no-effect control and ±100 the full control effect
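Parasite viability was followed by luminescence of a genomically integrated firefly luciferase. Cultures held 0.1% parasitemia at 2% hematocrit (final), incubated under 5% CO2 at 37 C.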
Pf growth 96h: P. falciparum growth inhibition at 96 hours; P. falciparum luciferase reporter growth, 96 h; Potency, µM (top dose mostly 28.7 µM), without a hit: top-dose activity change, negative = inhibition, actives largely listed as inhibitors; 6.9% of 320,000 active; further: potency means the concentration at half of the fitted maximal effect; on the % scale 0 is the no-effect control and ±100 the full control effect
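Erythrocytes infected with luciferase-expressing P. falciparum were dispensed at 2% hematocrit and 0.05% parasitemia (final), then incubated with compounds 96 hours at 37 C in 5% CO2. Luminescence after detection reagent addition reported growth.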
* marks the source's active call; other numbers are inactive results; ? = inconclusive; nt = no result given; + = active, no number; ! = a repeat was not active; [ ] = remark or other dose. Unless noted, the call rests on the fitted dose curve; in most records, active means well fitted inhibition curve with a large enough effect; inconclusive means small, poorly fitted or top-dose-only effect, or another doubt; inactive means no such curve, though single readings can be large or run the other way.

SMILES | Shiga toxin inh | LmPK inhibitor | Cycloheximide cs | Pf growth 48h | Pf growth 96h
CC[C@H](C)[C@H](NC(=O)[C@H](C)NC(=O)[C@H](Cc1cnc[nH]1)NC(=O)[C@@H]1CCCN1C(=O)CNC(=O)[C@H](CC(C)C)NC(=O)[C@H](CC(C)C)NC(=O)[C@H](Cc1ccc(O)cc1)NC(=O)CNC(=O)[C@H](C)NC(=O)[C@H](CO)NC(=O)[C@H](CC(N)=O)NC(=O)[C@H](CC(C)C)NC(=O)[C@@H](NC(=O)[C@H](Cc1c[nH]c2ccccc12)NC(=O)CN)[C@@H](C)O)C(=O)O | -7 | nt | -5 | nt | nt
COc1nc(NCC(C)C)nc(Oc2ccc(OCc3ccccc3)nn2)n1 | -6 | 7% | 1 | 0.37µM* | 3%
CC(C)Oc1ccc(/C(O)=C2/C(=O)C(=O)N(CCN3CCNCC3)C2c2cccc([N+](=O)[O-])c2)cc1 (stereo not drawn) | 7 | 2% | -2 | 9% | 131%
COCCC(=O)N1CCC(Oc2ccc(C(=O)N3CCCCCC3)cc2)CC1 | -3 | -4% | 1 | ? | ?
CN(Cc1nc(-c2ccccc2)no1)C1CCOCC1 | 59 | -13% | 46* | 136% | 162%
Cc1ccn2cc(-c3ccc(NC(=O)c4ccco4)cc3)nc2c1 | + | -14% | 43* | ? | -77%
COc1ccc(-c2ccc(C(=O)C3CC3)cc2)cc1 | 65* | -12% | 16* | -23%[0.00184 µM] | 200%
CCOC(=O)c1ccc(N/C(=N\S(=O)(=O)c2ccc(F)cc2F)c2ccccc2)cc1 | -4 | 4% | 1 | ? | 6.6µM*
CN1CCc2c(sc3c2C(=O)NC(c2ccco2)N3)C1 (stereo not drawn) | -1 | 2% | 4 | 1% | ?
O=C(Nc1ccc2nc(-c3ccccc3)[nH]c2c1)c1cccs1 | 39 | 3% | 32* | nt | ?
COc1ccc(-c2nnc(SCc3cc(C)ccc3C)n2N)cc1 | -11 | -4% | -2 | -17% | 1%
COc1cccc(C(=O)c2c(C)c(CCC#N)n3ccccc23)c1OC | -3 | -3% | -3 | -18% | 5%
CNS(=O)(=O)c1cccc(C(=O)OCC(=O)c2cc(C)n(-c3ccc4c(c3)OCO4)c2C)c1 | 28 | 7% | 36* | nt | 5.2µM*
COC(=O)[C@@]1(Cc2ccc(F)cc2)[C@H]2c3cc(C(=O)N(C)C)n(Cc4c(CO)[nH]cc(C)c4=O)c3C[C@H]2CN1C(=O)c1ccccc1 | 15 | 3% | 14 | 1.3µM* | 1.9µM*
CC(=O)c1c(O)c2ccccc2n(Cc2ccccc2)c1=O | 21 | 0% | -1 | ? | 13µM*
Cn1c(=O)c2cc(S(=O)(=O)Nc3ccc4c(c3)OCO4)ccc2n(C)c1=O | 8 | 6% | -2 | ? | nt
Cn1cccc1/C=N/n1c(-c2ccco2)n[nH]c1=S | -12 | -5% | -4 | 2% | ?
CC(C)[C@H](NC(=O)c1ccco1)C(=O)OCC(=O)c1ccc2c(c1)NC(=O)CO2 | -1 | 1% | 1 | -1% | 28%
CC(=O)O[C@H]1C(=O)[C@@]2(C)C([C@H](OC(=O)c3ccccc3)[C@]3(O)C[C@H](OC(=O)[C@H](O)[C@@H](NC(=O)Cc4ccccc4)c4ccccc4)C(C)=C1C3(C)C)[C@]1(OC(C)=O)CO[C@@H]1C[C@@H]2O (stereo partly drawn) | 14 | -16% | -1 | 3.7µM* | 0.74µM*
O=C(CNc1ccccc1)N/N=C/c1ccc2c(c1)OCCO2 | 48* | -3% | 34* | 39% | 37%
COc1ccc(CN2CCSc3sccc3C2=O)cc1 | -2 | -6% | 0 | nt | -5%
CC[N+](C)(CC)CCCOC(=O)C(O)(c1ccccc1)C1CCCCC1 (stereo not drawn) | -2 | -1% | -3 | 4.1µM* | -10%
COc1ccc(-c2cn(Cc3ccc(C(N)=O)cc3)c(-c3ccc(Cl)nc3)n2)cc1 | nt | nt | nt | ? | 33%
O=C1C=C2C=CC3C[C@@]2(O1)C1CCCCN31 (stereo partly drawn) | nt | nt | nt | 12µM* | 2.7µM*
CN1CCN(C(=O)CCN2C(=O)c3ccccc3C2=O)CC1 | 1 | 2% | 1 | 56% | 4%
SMILES | Shiga toxin inh | LmPK inhibitor | Cycloheximide cs | Pf growth 48h | Pf growth 96h
CCC(Sc1nc2ccccc2c(=O)[nH]1)C(=O)Nc1ccc(C(C)=O)cc1 (stereo not drawn) | 59* | 6% | 32* | 68% | 8%
NC(=O)CC1C(=O)N(c2ccccc2)C(=S)N1NC(=O)c1ccccc1 (stereo not drawn) | 32 | -8% | 27* | 166% | 305%
Cc1ccc(NC(=O)CN2CCC(NC(=O)C3CCCCC3)CC2)c(Br)c1 | -12 | -2% | -4 | -2% | 12µM*
O=C1c2ccccc2-n2c1nc1ccccc1c2=O | 52*! | -10% | 32 | 0.33µM* | 0.0037µM*
C=Cn1ccnc1P(=S)(c1ccn(C)c1)c1nccn1C=C | 17 | 2% | -4 | -1% | 7.4µM*
Cc1ccc(OCc2cnc(Cl)s2)c(C)c1 | 146* | -1% | 36* | 22% | -2%
CN1C(=O)C(CC(=O)Nc2ccc(F)cc2)N(Cc2ccco2)C1=S (stereo not drawn) | 6 | -1% | -2 | ? | ?
C=CCNS(=O)(=O)c1ccc(OC)c(C)c1 | -4 | 0% | -1 | 0% | nt
Cc1nc2cc(C(F)(F)F)ccc2n1C1CCN(CC(=O)N2CCCC2)CC1 | -5 | 4% | -2 | ? | 40%
O=S(=O)([N-]c1nc2ccccc2nc1-[n+]1ccccc1)c1ccccc1 | 9 | -3% | -3 | 0% | 10%
COc1ccc(NC(=O)COC(=O)[C@@H](NC(=O)c2c(F)cccc2F)C(C)C)cc1 | 5 | 7% | 11 | 21% | 7%
CC(C)C[C@H](NC(=O)OC(C)(C)C)C(=O)N[C@@H](CO)[C@H](O)[C@@H]1C[C@@H]1C(=O)NC1CCCCC1 | -4 | -1% | -2 | 2% | ?
Nc1c(-c2cccc([N+](=O)[O-])c2)nc2ccccn12 | 82* | -20% | 112* | 142% | 0%
Cc1ccc(NC(=O)CN(C)Cc2ccc(Cl)cc2)cc1 | -15 | 1% | -1 | -8% | 21%
COc1ccc(COCC(O)CN2CCc3ccccc3C2)cc1OC (stereo not drawn) | -7 | 7% | 1 | 15% | 11%
O=C(CC1SC(N2CCCCC2)=NC1=O)Nc1cccc(C(=O)Nc2ncccc2O)c1 (stereo not drawn) | nt | nt | nt | -5% | ?
CCC(=O)N(c1nnc(SCC(=O)NN2C(=O)NC3(CCCCC3)C2=O)s1)C1CC1 | nt | nt | nt | 0% | ?
Cc1ccc(CNC(=O)CN(c2ccc(C)cc2)S(=O)(=O)c2c(C)n[nH]c2C)cc1 | -9 | -1% | -1 | 8% | 6%
COC(=O)C1=C(C)N(Cc2ccccc2)C(=NCCc2ccccn2)N[C@H]1c1cccc(F)c1 | -7 | -7% | -3 | 12µM* | 8.3µM*
Cc1ccc(C(C(=O)NC2CCCCC2)N(CCCN2CCOCC2)C(=O)c2snc(C(N)=O)c2N)cc1 (stereo not drawn) | -14 | -4% | 2 | -8% | ?
COc1ccc(CCNC(=O)CN(C)S(=O)(=O)c2cccs2)cc1 | nt | nt | nt | 5% | 20%
COc1c(C)cc(Br)cc1C(=O)Nc1ccc(N2CCN(S(C)(=O)=O)CC2)cc1 | -4 | 5% | -8 | 8% | 15%
Cc1cc(-c2ccccc2)n[nH]1 | 34 | 2% | 14 | 47% | 40%
Cc1c(-c2cc(Br)ccc2O)nc2cc3c(cc2c1C)OCO3 | 47* | -1% | 38* | nt | ?
Clc1ccc(-c2ncc3ccccn23)cc1 | 34 | 12% | 4 | ? | ?
COc1ccc(OCc2cnc(Cl)s2)cc1 | 60* | -1% | 29* | 55% | 7%
